The record followed here is article PMC7862700, “An all-to-all approach to the identification of sequence-specific readers for epigenetic DNA modifications on cytosine”.

What all share (assay): DAPPL (digital affinity profiling via proximity ligation, sequencing); 10 mM Tris-HCl pH 7.5, 50 mM NaCl, 1 mM DTT, 4% glycerol, room temperature, 30 min; GST-TFs on glutathione beads, 16-mer random dsDNA library, 0.1% formaldehyde crosslink after washing; high values mean tight binding
Conditions in all cases: protein: recombinant; tags: N-terminal GST; dsDNA, one strand shown

One assay has as its target T1, FLI1 (Homo sapiens, UniProt Q01543 1-452).
T1 sequence: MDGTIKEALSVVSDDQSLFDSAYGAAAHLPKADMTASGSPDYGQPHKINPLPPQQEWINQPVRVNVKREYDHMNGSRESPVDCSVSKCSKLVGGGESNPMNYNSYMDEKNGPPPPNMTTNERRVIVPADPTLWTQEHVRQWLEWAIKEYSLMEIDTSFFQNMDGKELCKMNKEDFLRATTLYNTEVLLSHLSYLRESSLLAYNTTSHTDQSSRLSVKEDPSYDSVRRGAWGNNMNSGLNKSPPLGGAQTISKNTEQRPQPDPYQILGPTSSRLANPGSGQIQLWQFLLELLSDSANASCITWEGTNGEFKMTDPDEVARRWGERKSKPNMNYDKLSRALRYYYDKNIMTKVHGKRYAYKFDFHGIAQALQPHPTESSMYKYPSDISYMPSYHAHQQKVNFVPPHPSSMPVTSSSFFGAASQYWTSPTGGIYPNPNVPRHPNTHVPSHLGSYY
Summed up: (§1)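 A tag-only sample was pooled with DNA-barcoded human transcription factors that had been expressed in yeast as GST fusions and captured on glutathione beads. The pools were incubated for 30 min at room temperature with 200 nmole of a random double-stranded 16-mer DNA library in Tris/NaCl/DTT/glycerol buffer, then washed, crosslinked with 0.1% formaldehyde, proximity-ligated (BsaI/T4 ligase, 1 h, 37 °C), PCR-amplified and sequenced on an Illumina NextSeq500. Binding signal is each hexamer's read frequency for a factor divided by its frequency for the tag-only sample.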

A further assay concerns the target T2, ELK1 (Homo sapiens, UniProt P19419 1-428).
T2 sequence: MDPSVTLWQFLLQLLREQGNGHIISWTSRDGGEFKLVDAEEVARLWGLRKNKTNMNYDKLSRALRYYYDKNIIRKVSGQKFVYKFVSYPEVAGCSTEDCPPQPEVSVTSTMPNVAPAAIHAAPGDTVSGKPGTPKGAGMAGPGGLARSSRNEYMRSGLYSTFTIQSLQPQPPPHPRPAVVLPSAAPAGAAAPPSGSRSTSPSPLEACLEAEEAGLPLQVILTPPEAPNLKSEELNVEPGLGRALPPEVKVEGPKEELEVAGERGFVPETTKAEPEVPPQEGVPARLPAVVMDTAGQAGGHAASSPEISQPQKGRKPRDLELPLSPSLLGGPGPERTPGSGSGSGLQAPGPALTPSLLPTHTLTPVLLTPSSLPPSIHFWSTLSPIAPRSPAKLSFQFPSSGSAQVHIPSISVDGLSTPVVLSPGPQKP
In short, it runs like this: as §1

In a further assay the target is T3, GABPA (Homo sapiens, UniProt Q06546 1-454).
T3 sequence: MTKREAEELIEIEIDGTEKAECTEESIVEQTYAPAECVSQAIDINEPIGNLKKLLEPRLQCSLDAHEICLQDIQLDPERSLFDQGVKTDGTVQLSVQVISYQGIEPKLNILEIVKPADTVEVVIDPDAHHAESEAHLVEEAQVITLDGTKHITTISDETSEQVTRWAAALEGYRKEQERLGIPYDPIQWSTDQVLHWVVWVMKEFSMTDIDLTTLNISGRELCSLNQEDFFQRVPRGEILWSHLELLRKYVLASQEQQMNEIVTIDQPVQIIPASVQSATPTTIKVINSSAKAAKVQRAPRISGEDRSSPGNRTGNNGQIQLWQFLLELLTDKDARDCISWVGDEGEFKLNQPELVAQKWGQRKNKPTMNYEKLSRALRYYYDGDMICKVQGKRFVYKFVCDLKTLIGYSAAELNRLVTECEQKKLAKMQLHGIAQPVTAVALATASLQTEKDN
In short, it runs like this: as §1

Another assay deals with T4, ERG (Homo sapiens, UniProt P11308 1-479).
T4 sequence: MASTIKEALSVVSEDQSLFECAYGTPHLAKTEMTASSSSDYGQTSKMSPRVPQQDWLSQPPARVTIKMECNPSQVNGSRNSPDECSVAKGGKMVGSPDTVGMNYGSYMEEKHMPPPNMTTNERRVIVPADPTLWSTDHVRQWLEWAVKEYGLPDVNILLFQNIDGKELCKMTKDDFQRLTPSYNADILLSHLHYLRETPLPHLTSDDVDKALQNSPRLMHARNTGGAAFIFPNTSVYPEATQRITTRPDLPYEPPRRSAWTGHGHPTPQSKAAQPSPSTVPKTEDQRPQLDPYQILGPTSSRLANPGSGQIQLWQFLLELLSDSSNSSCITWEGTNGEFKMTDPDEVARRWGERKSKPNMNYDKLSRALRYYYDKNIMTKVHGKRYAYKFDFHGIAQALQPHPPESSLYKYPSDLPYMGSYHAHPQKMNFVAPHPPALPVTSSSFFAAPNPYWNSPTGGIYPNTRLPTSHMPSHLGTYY
Summed up: as §1

A further assay concerns the target ELF1 (Homo sapiens, UniProt P32519 1-619). In short, it runs like this:
as §1

The next assay has as its target T5, EHF (Homo sapiens, UniProt Q9NZC4 1-300).
T5 sequence: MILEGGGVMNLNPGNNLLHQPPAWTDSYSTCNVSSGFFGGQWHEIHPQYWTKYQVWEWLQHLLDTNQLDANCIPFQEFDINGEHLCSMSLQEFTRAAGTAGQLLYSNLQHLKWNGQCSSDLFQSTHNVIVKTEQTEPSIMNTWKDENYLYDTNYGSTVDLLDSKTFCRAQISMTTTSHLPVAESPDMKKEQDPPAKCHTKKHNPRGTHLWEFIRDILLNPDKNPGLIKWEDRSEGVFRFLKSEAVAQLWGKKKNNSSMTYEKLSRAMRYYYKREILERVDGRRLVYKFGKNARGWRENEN
Summed up:
as §1

In a further assay the target is SPI1 (Homo sapiens, UniProt P17947 1-270). Summed up:
as §1

A further assay addresses SPIB (Homo sapiens, UniProt Q01892 1-262). Summed up: as §1
A further assay has as its target T6, ELK3 (Homo sapiens, UniProt P41970 1-407).
T6 sequence: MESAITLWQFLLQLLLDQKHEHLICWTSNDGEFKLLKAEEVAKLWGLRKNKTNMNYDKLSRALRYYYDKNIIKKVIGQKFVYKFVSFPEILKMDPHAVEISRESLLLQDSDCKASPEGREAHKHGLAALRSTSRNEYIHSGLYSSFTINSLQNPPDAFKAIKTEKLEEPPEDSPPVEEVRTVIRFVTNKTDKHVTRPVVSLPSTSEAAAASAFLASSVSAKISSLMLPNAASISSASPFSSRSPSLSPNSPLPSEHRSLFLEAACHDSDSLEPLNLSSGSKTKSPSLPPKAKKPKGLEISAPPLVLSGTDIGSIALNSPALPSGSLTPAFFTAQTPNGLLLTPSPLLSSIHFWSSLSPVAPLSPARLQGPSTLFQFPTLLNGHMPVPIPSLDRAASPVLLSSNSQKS
In short, it runs like this:
as §1

The target in the next assay is T7, FEV (Homo sapiens, UniProt Q99581 1-238).
T7 sequence: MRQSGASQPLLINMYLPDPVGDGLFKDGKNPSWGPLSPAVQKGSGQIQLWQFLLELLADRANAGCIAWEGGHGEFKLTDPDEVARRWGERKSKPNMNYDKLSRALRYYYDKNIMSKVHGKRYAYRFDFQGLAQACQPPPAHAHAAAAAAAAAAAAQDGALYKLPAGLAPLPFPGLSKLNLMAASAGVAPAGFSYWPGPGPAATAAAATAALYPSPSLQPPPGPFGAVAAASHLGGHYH
Summed up: as §1

A further assay deals with ETV5 (Homo sapiens, UniProt P41161 1-510). In short, it runs like this:
as §1

Another assay concerns the target T8, SPIC (Homo sapiens, UniProt Q8N5J4 1-248).
T8 sequence: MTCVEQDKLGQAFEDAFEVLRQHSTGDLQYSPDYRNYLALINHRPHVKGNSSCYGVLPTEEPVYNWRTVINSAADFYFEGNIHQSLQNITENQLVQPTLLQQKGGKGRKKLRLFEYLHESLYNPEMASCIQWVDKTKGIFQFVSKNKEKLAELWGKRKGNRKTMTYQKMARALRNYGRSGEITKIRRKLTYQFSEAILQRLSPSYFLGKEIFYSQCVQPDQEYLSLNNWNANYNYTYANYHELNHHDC
In short, it runs like this: as §1

A further assay addresses ELF4 (Homo sapiens, UniProt Q99607 1-663). Summed up:
as §1

The next assay deals with T9, ELK4 (Homo sapiens, UniProt P28324-2 1-405).
T9 sequence: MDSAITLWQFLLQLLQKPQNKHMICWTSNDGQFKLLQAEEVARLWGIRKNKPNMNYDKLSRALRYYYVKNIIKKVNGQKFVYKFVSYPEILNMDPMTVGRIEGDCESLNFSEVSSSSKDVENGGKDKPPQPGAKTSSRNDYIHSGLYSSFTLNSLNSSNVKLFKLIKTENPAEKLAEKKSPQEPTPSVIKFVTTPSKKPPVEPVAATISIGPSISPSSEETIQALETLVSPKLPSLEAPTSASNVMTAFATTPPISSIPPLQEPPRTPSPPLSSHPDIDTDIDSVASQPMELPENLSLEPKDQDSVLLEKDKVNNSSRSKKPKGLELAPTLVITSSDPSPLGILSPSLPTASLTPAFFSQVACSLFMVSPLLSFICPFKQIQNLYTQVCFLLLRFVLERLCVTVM
In short, it runs like this: as §1

A further assay concerns the target T10, ETV2 (Homo sapiens, UniProt O00321 1-342).
T10 sequence: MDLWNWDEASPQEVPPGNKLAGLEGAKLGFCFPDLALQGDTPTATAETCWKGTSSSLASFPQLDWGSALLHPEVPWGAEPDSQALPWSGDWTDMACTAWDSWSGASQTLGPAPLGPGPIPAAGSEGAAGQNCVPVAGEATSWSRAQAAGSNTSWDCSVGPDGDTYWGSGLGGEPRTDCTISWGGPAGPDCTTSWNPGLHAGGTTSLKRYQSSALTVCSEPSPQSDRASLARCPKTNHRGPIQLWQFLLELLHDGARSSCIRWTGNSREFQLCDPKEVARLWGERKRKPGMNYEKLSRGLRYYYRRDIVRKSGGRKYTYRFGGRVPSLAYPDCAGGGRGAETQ
In short, it runs like this:
as §1

The target of a further assay is T11, ELF3 (Homo sapiens, UniProt P78545 1-371).
T11 sequence: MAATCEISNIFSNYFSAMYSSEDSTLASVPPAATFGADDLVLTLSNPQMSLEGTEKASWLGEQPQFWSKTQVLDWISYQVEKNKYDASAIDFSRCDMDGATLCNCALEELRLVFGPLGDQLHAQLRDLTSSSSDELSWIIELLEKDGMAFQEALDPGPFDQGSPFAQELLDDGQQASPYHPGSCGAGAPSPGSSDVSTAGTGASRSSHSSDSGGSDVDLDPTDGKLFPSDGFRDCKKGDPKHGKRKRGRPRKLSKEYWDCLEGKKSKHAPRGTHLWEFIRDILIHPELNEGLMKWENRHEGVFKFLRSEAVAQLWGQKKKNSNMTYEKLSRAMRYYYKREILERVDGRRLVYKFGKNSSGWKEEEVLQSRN
In short, it runs like this: as §1

The next assay deals with ETV1 (Homo sapiens, UniProt P50549 1-477). In short, it runs like this:
as §1

Chain of SPIB (Q01892 whole entry): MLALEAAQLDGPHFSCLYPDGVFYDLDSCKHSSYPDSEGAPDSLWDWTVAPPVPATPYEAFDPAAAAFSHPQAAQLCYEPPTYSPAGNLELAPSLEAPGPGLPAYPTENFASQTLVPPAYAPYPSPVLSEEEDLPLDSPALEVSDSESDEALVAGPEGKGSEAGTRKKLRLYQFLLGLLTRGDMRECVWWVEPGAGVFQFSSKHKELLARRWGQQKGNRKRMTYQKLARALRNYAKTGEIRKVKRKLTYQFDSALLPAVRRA
Chain of ELF1 (P32519 whole entry): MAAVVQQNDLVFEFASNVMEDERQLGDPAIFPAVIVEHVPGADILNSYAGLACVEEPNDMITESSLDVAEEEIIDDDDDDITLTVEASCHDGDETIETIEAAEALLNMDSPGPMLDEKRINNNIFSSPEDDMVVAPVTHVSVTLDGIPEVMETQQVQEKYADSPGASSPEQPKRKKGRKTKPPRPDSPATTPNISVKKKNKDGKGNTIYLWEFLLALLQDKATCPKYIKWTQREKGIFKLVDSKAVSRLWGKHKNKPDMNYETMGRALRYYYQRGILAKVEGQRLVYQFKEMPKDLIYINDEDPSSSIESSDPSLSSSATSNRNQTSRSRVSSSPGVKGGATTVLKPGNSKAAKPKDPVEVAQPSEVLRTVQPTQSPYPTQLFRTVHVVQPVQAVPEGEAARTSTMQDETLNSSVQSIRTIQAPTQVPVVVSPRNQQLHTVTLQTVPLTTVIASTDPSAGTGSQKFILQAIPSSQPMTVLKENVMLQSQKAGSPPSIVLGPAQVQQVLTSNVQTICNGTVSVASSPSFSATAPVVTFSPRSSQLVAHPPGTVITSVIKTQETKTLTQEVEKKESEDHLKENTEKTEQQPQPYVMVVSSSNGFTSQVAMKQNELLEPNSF
Chain of ELF4 (Q99607 whole entry): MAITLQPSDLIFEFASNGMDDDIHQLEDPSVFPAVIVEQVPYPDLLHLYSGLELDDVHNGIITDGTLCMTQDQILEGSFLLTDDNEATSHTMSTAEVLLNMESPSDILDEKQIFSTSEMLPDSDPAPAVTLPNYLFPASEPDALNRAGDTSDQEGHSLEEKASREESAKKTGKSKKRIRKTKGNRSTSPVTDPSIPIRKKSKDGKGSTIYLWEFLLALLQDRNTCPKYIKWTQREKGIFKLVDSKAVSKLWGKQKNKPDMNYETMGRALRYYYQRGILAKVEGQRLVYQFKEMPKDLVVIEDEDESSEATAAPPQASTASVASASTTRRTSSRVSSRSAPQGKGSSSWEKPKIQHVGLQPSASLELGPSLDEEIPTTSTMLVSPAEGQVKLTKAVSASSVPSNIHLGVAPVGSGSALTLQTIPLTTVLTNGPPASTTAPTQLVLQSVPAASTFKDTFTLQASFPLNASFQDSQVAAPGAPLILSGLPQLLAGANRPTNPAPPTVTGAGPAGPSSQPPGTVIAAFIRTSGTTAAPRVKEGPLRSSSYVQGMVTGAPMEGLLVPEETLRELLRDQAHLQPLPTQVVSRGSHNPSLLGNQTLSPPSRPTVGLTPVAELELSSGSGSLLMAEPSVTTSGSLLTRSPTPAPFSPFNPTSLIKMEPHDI
Chain of ETV5 (P41161 whole entry): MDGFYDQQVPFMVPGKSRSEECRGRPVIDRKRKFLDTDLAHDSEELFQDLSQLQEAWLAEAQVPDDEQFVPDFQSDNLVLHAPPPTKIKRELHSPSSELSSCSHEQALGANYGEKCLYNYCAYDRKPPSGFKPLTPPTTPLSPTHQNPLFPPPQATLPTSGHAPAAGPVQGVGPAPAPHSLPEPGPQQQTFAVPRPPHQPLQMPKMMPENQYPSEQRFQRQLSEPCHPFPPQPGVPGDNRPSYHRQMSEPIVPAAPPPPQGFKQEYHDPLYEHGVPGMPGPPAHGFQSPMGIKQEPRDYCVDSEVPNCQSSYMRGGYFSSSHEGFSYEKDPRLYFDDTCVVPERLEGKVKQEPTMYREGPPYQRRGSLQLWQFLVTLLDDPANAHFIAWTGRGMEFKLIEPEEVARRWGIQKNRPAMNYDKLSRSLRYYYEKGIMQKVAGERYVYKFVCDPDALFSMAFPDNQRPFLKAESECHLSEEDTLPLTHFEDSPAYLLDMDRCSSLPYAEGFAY
Chain of ETV1 (P50549 whole entry): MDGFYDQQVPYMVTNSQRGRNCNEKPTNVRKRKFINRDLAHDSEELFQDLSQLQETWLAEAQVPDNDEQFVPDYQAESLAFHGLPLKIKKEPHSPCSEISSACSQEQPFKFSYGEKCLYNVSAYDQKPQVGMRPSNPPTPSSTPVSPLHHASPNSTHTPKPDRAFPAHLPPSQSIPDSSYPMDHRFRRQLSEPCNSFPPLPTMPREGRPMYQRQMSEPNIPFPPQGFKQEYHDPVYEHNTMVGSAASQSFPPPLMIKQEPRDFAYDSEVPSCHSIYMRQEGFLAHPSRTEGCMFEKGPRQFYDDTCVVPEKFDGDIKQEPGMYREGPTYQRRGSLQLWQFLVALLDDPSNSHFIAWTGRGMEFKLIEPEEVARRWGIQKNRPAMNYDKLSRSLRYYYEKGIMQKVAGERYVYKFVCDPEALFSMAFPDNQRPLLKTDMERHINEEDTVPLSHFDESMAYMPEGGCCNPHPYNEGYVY

For the sequence TGCATC, the binding signal with FLI1 is 1.35 fold enrichment (6-mer frequency, TF over GST control); with ELK1, 1.42 fold enrichment (6-mer frequency, TF over GST control); in the assay with GABPA, 1.38 fold enrichment (6-mer frequency, TF over GST control); with ERG, 1.43 fold enrichment (6-mer frequency, TF over GST control); with ELF1, 1.31 fold enrichment (6-mer frequency, TF over GST control); with EHF, 1.33 fold enrichment (6-mer frequency, TF over GST control). The binding signal is 1.42 fold enrichment (6-mer frequency, TF over GST control) with SPI1; 1.35 fold enrichment (6-mer frequency, TF over GST control) in the assay with SPIB; 1.44 fold enrichment (6-mer frequency, TF over GST control) in the assay with ELK3; 1.33 fold enrichment (6-mer frequency, TF over GST control) with FEV; 1.39 fold enrichment (6-mer frequency, TF over GST control) with ETV5; 1.46 fold enrichment (6-mer frequency, TF over GST control) in the assay with SPIC. Also, the binding signal in the assay with ELF4 is 1.31 fold enrichment (6-mer frequency, TF over GST control); in the assay with ELK4, 1.22 fold enrichment (6-mer frequency, TF over GST control); with ETV2, 1.33 fold enrichment (6-mer frequency, TF over GST control); in the assay with ELF3, 1.3 fold enrichment (6-mer frequency, TF over GST control); in the assay with ETV1 it was 1.4 fold enrichment (6-mer frequency, TF over GST control).
